A structure can be active in one record and inactive in another. Calls of active or inactive are those of the source. Rule for the calls: active = hit-call score of the fitted dose curve at least 0.9, where 1 is the maximum; inactive = score below 0.9.

Sequence of Transcription factor E2F1 (Homo sapiens) (Q01094 whole entry, looked up): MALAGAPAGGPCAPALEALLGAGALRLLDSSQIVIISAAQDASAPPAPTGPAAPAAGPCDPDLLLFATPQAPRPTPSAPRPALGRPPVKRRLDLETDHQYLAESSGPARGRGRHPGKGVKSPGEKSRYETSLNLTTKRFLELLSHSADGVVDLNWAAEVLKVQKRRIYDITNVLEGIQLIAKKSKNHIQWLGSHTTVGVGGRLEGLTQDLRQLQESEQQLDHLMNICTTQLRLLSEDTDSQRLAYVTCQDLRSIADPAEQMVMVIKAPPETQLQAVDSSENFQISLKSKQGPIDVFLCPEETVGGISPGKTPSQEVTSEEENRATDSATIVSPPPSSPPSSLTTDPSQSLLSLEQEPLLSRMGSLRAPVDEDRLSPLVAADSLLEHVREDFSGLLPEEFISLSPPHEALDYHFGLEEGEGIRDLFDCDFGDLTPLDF

The assay has as its target Transcription factor E2F1 (Homo sapiens) (UniProt Q01094). Kind of assay: ATG_E2F_CIS: Attagene CIS-FACTORIAL HepG2 Assay for human E2F Transcription Factor 1 (AID 2282935). The conditions noted are these: HepG2 Attagene cis-reporter, E2F reporter RNA transcripts; actives raise or lower the signal. As to the method: ATG_CIS is a cell-based, multiplexed-readout assay that uses HepG2, a human liver cell line, with measurements taken at 24 hours after chemical dosing in a 24-well plate.ATG_E2F_CIS is one of 52 assay component(s) measured or calculated from the ATG_CIS assay. It is designed to make measurements of mRNA induction, a form of inducible reporter, as detected with fluorescence intensity signals by Reverse transcription polymerase chain reaction (RT-PCR) and Capillary electrophoresis technology.Data from the assay component ATG_E2F_CIS was analyzed into 1 assay endpoint. This assay endpoint, ATG_E2F_CIS, was analyzed with bidirectional fitting relative to DMSO as the negative control and baseline of activity. Using a type of inducible reporter, measures of mRNA for gain or loss-of-signal activity can be used to understand the reporter gene at the transcription factor-level as they relate to the gene E2F1. Furthermore, this assay endpoint can be referred to as a primary readout, because this assay has produced multiple assay endpoints where this one serves a reporter gene function. To generalize the intended target to other relatable targets, this assay endpoint is annotated to the dna binding intended target family, where the subfamily is E2F transcription factor.
Human liver HepG2 cells are transiently transfected with multiple reporter transcription units (MRTUs) in 6-well plates using FuGene 6 reagent (Roche; 3 ml FuGene/1 mg DNA). The MRTU constructs are regulated by a cis-regulating element (promoter). […] A major difference between the CIS and TRANS system is that in CIS activities of endogenous TFs are measured, whereas the TRANS assay evaluates changes in activities of exogenous, chimeric NR-Gal4 proteins. […] At the end of 24 hour incubation, total RNA was isolated using TriZol reagent (Invitrogen). The isolated RNA is then reverse-transcribed using oligo(dT) primer and Mo-MLV reverse transcriptase (Invitrogen) with DNAse I (Ambion) treatment for 30 min. The one-tenth of the produced cDNA was amplified by PCR using Taq DNA polymerase (Invitrogen) and two reporter sequence-specific primers. The PCR products were fluorescently labeled by primer extension with 6-arboxyfluorescein (6-FAM) 5'-labeled reporter sequence-specific primer (2 min at 95 C, 20 s at 68 C and 10 min at 72 C) and these products were digested with 5U of HpaI (New England Biolabs) for 2h at 37 C. The fragments were purified using Qiaquick PCR columns (Qiagen), analyzed on an ABI 3130xL genetic analyzer (Applied Biosystems) with peak positions identified by using a set of X-rhodamine (ROX)-labeled MapMarker1000 molecular weight standards (BioVentures). The raw capillary electrophoresis data was processed using Attagraph software (Attagene).
Regarding `O=C1O[C@H]([C@@H](O)CO)C(O)=C1O`, the call was inactive.
Same read-out and setting: the value for `COc1cccc([C@H](O)C2CCN(CCc3ccc(F)cc3)CC2)c1OC` was “inactive”.
On to `C[C@]12CC[C@@H]3c4ccc(O)cc4CC[C@H]3[C@@H]1CC[C@H]2O`, for which the result was inactive.
Same read-out and setting: the value for `CO[C@H]1/C=C/O[C@@]2(C)Oc3c(C)c(O)c4c(O)c(c(/C=N/N5CCN(C)CC5)c(O)c4c3C2=O)NC(=O)/C(C)=C\C=C\[C@H](C)[C@H](O)[C@@H](C)[C@@H](O)[C@@H](C)[C@H](OC(C)=O)[C@@H]1C` was “inactive”; that for `Cc1ccc2oc(CN(Cc3ccccc3)C(=O)Nc3c(F)cc(F)cc3F)c(-c3ccc(Cl)cc3)c2c1` was “inactive”; that for `O=C(Nc1ccc(Cl)cc1)Nc1ccc(Cl)c(Cl)c1` was “inactive”.
Still for that read-out and setting: the value for `NCc1cccc(C2CCN(C(=O)c3ccc(C#Cc4ccccc4F)o3)CC2)c1` was “inactive”; that for `CC1=CC(=O)/C(=C(/C)O)C(=O)O1` was “inactive”; that for `O=C=NCCCCCCN=C=O` was “inactive”.
Same read-out and setting: the value for `O=C(O)c1ccccc1-n1cc(C(=O)O)c(=O)c2cc(Nc3c(F)cc(F)cc3Cl)c(Cl)cc21` was “inactive”; that for `Oc1ccccc1` was “inactive”; that for `CCCCCc1ccc(N)cc1` was “inactive”.
As to `CC(O)CC(C)(C)O` (stereo not given), the result was inactive.
Take `NC(=O)c1nc(-c2cccc(-c3cc(F)ccc3OCC(F)(F)C(F)(F)F)c2)n[nH]1`: the AC50 was 16.8 µM (active).
As to `Oc1ccc2ccccc2c1`, the call was inactive.
Still for that read-out and setting: the value for `CN1C(=O)N(c2ccccc2Br)Cc2cnc(Nc3ccc4c(c3)OCC(CO)O4)nc21` (stereo not given) was “inactive”; that for `Cc1cn([C@H]2C[C@H](N=[N+]=[N-])[C@@H](CO)O2)c(=O)[nH]c1=O` was “inactive”.
For `CC(=O)N1CCN(c2ccc(OC[C@H]3CO[C@](Cn4ccnc4)(c4ccc(Cl)cc4Cl)O3)cc2)CC1`, the call was inactive.
Still for that read-out and setting: the value for `CN(C)c1ccc(C(=C2C=CC(=[N+](C)C)C=C2)c2ccc(N(C)C)cc2)cc1` was “inactive”; that for `Cc1cc2c(cc1C(F)(F)F)N(C(=O)Nc1ccc(Oc3cccnc3C)nc1)CC2` was “inactive”.
Same read-out and setting: the value for `CCN(CC)C(=O)c1cc(S(=O)(=O)Cc2ccccc2)c(N2CCC(c3ccccc3)CC2)cc1N(CC)CCN(C)C` was “inactive”.
The same measure, in the same setting: the value for `O=CCCCC=O` was “inactive”.
Regarding `CCCCCCCC[Si](OCC)(OCC)OCC`, the half-maximal activity concentration (AC50) was 153 µM (active) and the outcome was inactive.
`CCCCCCCCCC(=O)O`: the call was inactive.
Still for that read-out and setting: the value for `Cc1occc1C(=O)Nc1ccc(C(=O)N2CCC(F)(F)/C(=C\C(=O)N3CCC(N4CCCCC4)CC3)c3ccccc32)cc1` was “inactive”.
Same read-out and setting: the value for `CCCCCCCCOc1ccc(C(=O)c2ccccc2)c(O)c1` was “inactive”.
On the same count and under the same terms, the value for `CC(C)(c1cc(Br)c(O)c(Br)c1)c1cc(Br)c(O)c(Br)c1` was “inactive”.
In the case of `Clc1cc(Cl)c2c(c1)N=C1CCCCCN1C2`, the compound was called inactive.
For the compound `O=C1CCC(C2CCCCC2)CC1`, the outcome was inactive.
In the case of `O=C(O)Cc1cc(I)c(Oc2ccc(O)c(I)c2)c(I)c1`, the compound was called inactive.
Same read-out and setting: the value for `O=C(O)c1ccccc1C(=O)OCc1ccccc1` was “inactive”.
Still for that read-out and setting: the value for `Cc1c2ccccc2c(C)c2c1ccc1ccccc12` was “inactive”; that for `CCOC(=O)O[C@H](C)OC(=O)c1ccc2c(c1)cc(C(=O)NC1CCN(C(C)C)CC1)n2Cc1cc(-c2ccc(Cl)s2)on1` was “inactive”.
Still for that read-out and setting: the value for `CCCCCCCCOC(=O)c1cc(O)c(O)c(O)c1` was “inactive”.
Take `Clc1ccccc1C(c1ccccc1)(c1ccccc1)n1ccnc1`: the result was inactive.
On to `O=C1c2ccccc2C(=O)N1CCc1noc(-c2ccc(CN3CCCCCC3)s2)n1`, for which the call was inactive.
On the same count and under the same terms, the value for `CN(C)C(=O)C1(N2CCCCC2)CCN(CC[C@@]2(c3ccc(Cl)c(Cl)c3)CN(C(=O)c3ccccc3)CCO2)CC1` was “inactive”.
As for `Cc1cc(F)ccc1-c1cc(N2CC[C@@H](O)[C@H]2CO)ncc1N(C)C(=O)C(C)(C)c1cc(C(F)(F)F)cc(C(F)(F)F)c1`, the call was inactive.
On the same count and under the same terms, the value for `O=C(O)Cn1c(=O)n(Cc2ccc(Br)cc2F)c(=O)c2ccc(Cl)cc21` was “inactive”.

Usually AC50 stands for the concentration at which the activity in the assay is half-maximal.

(Values after PubChem BioAssay (EPA / NIEHS).)
